A selection: hits, their analogues and other compounds. The true share with any hit is near 9%.
G9a block = G9a (human) methyltransferase inhibition; Q96KQ7; G9a H3K9 monomethylation, AlphaScreen, 2 h; Potency, µM (top dose mostly 102 µM), inactives show at the highest dose activity, negative = inhibition, actives largely listed as inhibitors; hit rate 8.8% among 350,000; AID 504332; also: % is scaled to controls: 0 for no effect and ±100 for the full control effect; nearly all actives have a fitted effect of over 75% in size
Target sequence (Q96KQ7 913-1193 limits assumed): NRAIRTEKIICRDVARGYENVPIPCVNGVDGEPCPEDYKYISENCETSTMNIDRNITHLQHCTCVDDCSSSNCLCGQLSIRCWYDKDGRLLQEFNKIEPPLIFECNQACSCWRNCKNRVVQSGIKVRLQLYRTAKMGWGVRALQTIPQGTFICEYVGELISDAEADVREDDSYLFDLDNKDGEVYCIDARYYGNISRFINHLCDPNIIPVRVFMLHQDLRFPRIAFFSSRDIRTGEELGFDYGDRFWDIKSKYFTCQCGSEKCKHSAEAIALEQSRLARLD
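AlphaScreen read-out: biotin-H3K9 peptide (500 nM) methylation by 20 nM enzyme with 20 uM SAM, 2 h at room temperature after 15 min compound preincubation; anti-monomethyl H3K9 antibody plus donor/acceptor beads, 10 min dark.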
JMJD2A Tudor inh = blocks the human JMJD2A Tudor domain | O75164 | hit rate 4.4% among 390,000 | Potency, µM (top dose mostly 114 µM), without a hit: at the highest dose activity change, negative = inhibition, usual class: inhibitors | AID 504339 | AlphaScreen JMJD2A-Tudor / H3K4me3 peptide binding; also: % is scaled to controls: 0 for no effect and ±100 for the full control effect; nearly all actives have a fitted effect of over 50% in size
HP1b chromo inh = inhibitors of HP1-beta chromodomain binding to methylated histone tails; P83916; AlphaScreen HP1-beta / biotin-H3K9me3 peptide binding; Potency, µM (doses to about 114 µM), for the others: at the top dose activity change, negative = inhibition, usual class: inhibitors; hit rate 0.56% among 390,000; also: nearly all actives have a fitted effect of over 70% in size
Target sequence (P83916 whole entry, looked up): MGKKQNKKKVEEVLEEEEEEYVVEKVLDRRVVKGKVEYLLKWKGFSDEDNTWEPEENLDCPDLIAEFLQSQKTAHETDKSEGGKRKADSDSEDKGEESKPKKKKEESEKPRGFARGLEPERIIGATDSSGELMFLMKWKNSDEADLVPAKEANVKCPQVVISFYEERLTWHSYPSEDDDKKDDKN
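Compound inhibition of the preformed complex between 50 nM HP1-beta and 50 nM biotinylated H3K9me3 peptide was read by AlphaScreen. Buffer was PBS pH 7.4 with 0.01% Tween-20. Incubations ran 30 min at room temperature, with 10 ug/mL donor/acceptor beads.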
PLK1 PBD inh = blocks phosphopeptide binding to human PLK1 polo-box domain. P53350. Plk1 PBD binding of FITC phosphopeptide, fluorescence polarization. Potency, µM, for the others: max response, negative = inhibition, most hits filed as inhibitors. hit rate 2.8% among 360,000. AID 720504; also: series mostly up to about 57 µM; % is scaled to controls: 0 for no effect and ±100 for the full control effect; nearly all actives have a fitted effect of over 65% in size
BAZ2B inh = inhibitors of human BAZ2B bromodomain; Q9UIF8; AlphaScreen BAZ2B-H3K14Ac peptide displacement; Potency, µM (titrated, usually from 114 µM), inactives show top-dose activity change, negative = inhibition, actives largely listed as inhibitors; hit rate 4.4% among 360,000; also: % is scaled to controls: 0 for no effect and ±100 for the full control effect; nearly all actives have a fitted effect of over 60% in size
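Complex of BAZ2B and biotin-H3K14Ac (50 nM apiece) forms over 30 min at RT, then faces library compounds up to 110 uM for another 30 min; AlphaScreen beads added, 20 min dark incubation, luminescence read.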
12-LOX inh = ALOX12 (human) lipoxygenase inhibition; purified 12hLO, xylenol orange hydroperoxide absorbance; Potency, µM (series often up to 108 µM), for inactives: top-dose activity change, negative = inhibition, most hits filed as inhibitors; hit rate 1.1% among 580,000; AID 1671190; also: % is scaled to controls: 0 for no effect and ±100 for the full control effect
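Purified human 12hLO (150 nM final) in 25 mM Hepes, 0.01% Triton X-100, pH 7.0 was preincubated 15 min at room temperature with compound. Then 40 uM arachidonic acid was added, 30 min. Hydroperoxide was read by Fe-XO absorbance ratio 573/405 nm.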
Numbers without * were called inactive; [ ] = dose if it differs, or a comment. Calls follow the shape of the dose curve; as a rule, active = well fitted curve in the direction sought with a large enough effect; inconclusive = small, poorly fitted or top-dose-only effect, or another doubt; inactive = no such curve, though single readings can be large; an effect the other way counts as inactive or inconclusive. Potency is read from the fitted curve at half-maximal effect.

What do the screens show for `Cc1cc(C(=O)N/N=C2/CC(C)CC(C)(C)C2)c(C)o1` (configuration not stated)?
G9a block: -4%; JMJD2A Tudor inh: inconclusive; HP1b chromo inh: -21%; PLK1 PBD inh: 21µM*; BAZ2B inh: inconclusive; 12-LOX inh: -1%

What do the screens show for `CN(O)/C=C1\C(=O)Nc2ccccc21`?
G9a block: 50µM*; JMJD2A Tudor inh: -28%; HP1b chromo inh: -9%; PLK1 PBD inh: -13%; BAZ2B inh: -6%; 12-LOX inh: inconclusive

What do the screens show for `Cc1nnc(SCC(=O)Nc2ccc3c(c2)OCCO3)n1N`?
G9a block: inconclusive; JMJD2A Tudor inh: -15%; HP1b chromo inh: 15%; PLK1 PBD inh: -5%; BAZ2B inh: 3%; 12-LOX inh: 0%

Results for O=[N+]([O-])c1ccccc1S(=O)(=O)N1CCN(C2CCN(Cc3ccccc3)CC2)CC1 ?
G9a block: -29%; JMJD2A Tudor inh: 0.71µM*; HP1b chromo inh: inconclusive; PLK1 PBD inh: -7%; BAZ2B inh: -28%; 12-LOX inh: -10%

What do the screens show for `CC(C)(C)NC(=O)C(c1ccco1)N(C(=O)c1csnn1)c1ccccc1` (configuration not stated)?
G9a block: 0%[12.7 µM]; JMJD2A Tudor inh: -7%; HP1b chromo inh: 11%; PLK1 PBD inh: -2%; BAZ2B inh: -16%; 12-LOX inh: -1%

Results for O=C(CSC1=NCCS1)Nc1ccccc1F ?
G9a block: 6%[59 µM]; JMJD2A Tudor inh: -7%; HP1b chromo inh: 69%; PLK1 PBD inh: inconclusive; BAZ2B inh: 5%; 12-LOX inh: 16%

How did O=C(NCCc1ccccc1)C1(c2ccccc2)CCCC1 do in these assays?
G9a block: 29%[0.501 µM]; JMJD2A Tudor inh: 3%; HP1b chromo inh: 40%; PLK1 PBD inh: -2%; BAZ2B inh: -37%; 12-LOX inh: -2%

Results for O=C(O)/C=C/c1ccc(O)c(O)c1 ?
G9a block: 11µM*; JMJD2A Tudor inh: inconclusive; HP1b chromo inh: 13%; PLK1 PBD inh: -7%; BAZ2B inh: inconclusive; 12-LOX inh: -23%

What do the screens show for `c1ccc(N=C(c2cccs2)N2CCOCC2)cc1`?
G9a block: -12%[59 µM]; JMJD2A Tudor inh: -3%; HP1b chromo inh: 20%; PLK1 PBD inh: 7%; BAZ2B inh: -2%; 12-LOX inh: 0%

How did CCCCNc1c(-c2cccc(-c3cc(C(C)=O)cs3)c2)nc2cc(C)ccn12 do in these assays?
G9a block: 5%[2.33 µM]; JMJD2A Tudor inh: inconclusive; HP1b chromo inh: -8%; PLK1 PBD inh: -21%; BAZ2B inh: 28µM*; 12-LOX inh: -8%

How did CC(C)c1nnc(NC(=O)C2CCN(C(=O)c3ccco3)CC2)s1 do in these assays?
G9a block: 32µM*; JMJD2A Tudor inh: -3%; HP1b chromo inh: -4%; PLK1 PBD inh: inconclusive; BAZ2B inh: 2%; 12-LOX inh: inconclusive

What do the screens show for `CC1CCN(C(=S)c2ccc(O)cc2)CC1`?
G9a block: 35µM*; JMJD2A Tudor inh: -31%; HP1b chromo inh: -3%; PLK1 PBD inh: inconclusive; BAZ2B inh: 8%[57.1 µM]; 12-LOX inh: 0%

What do the screens show for `Cc1ccc2nc(NC(=O)CSCc3ccccc3)sc2c1`?
G9a block: inconclusive; JMJD2A Tudor inh: -8%; HP1b chromo inh: 51%; PLK1 PBD inh: -18%; BAZ2B inh: 2%; 12-LOX inh: -1%[57.4 µM]

Results for Cc1cccc2c1c1ccc3c(c1n2C)C(=O)C=CC3=O ?
G9a block: 2µM*; JMJD2A Tudor inh: 25µM*; HP1b chromo inh: 6.3µM*; PLK1 PBD inh: inconclusive; BAZ2B inh: 5µM*; 12-LOX inh: inconclusive

What do the screens show for `Cc1nnc2sc(COc3ccccc3)nn2c1=O`?
G9a block: 21%; JMJD2A Tudor inh: -3%; HP1b chromo inh: 41%; PLK1 PBD inh: -2%; BAZ2B inh: -37%; 12-LOX inh: -28%

What do the screens show for `S=c1[nH]nc(COc2ccccc2)n1/N=C/c1ccco1`?
G9a block: -116%; JMJD2A Tudor inh: 18µM*; HP1b chromo inh: -14%; PLK1 PBD inh: 0%; BAZ2B inh: inconclusive; 12-LOX inh: inconclusive

Source: PubChem BioAssay
